Source: PubChem BioAssay (NCATS)
Results filed as inconclusive are left out. Values without a mark were called inactive. Activity calls are given as the source filed them. Calls follow the shape of the dose curve; as a rule, active = well fitted cell-killing curve with a large enough effect; inconclusive = small, poorly fitted or top-dose-only effect, or effect the other way; inactive = no such curve, though single readings can be large or run the other way.

assay: Quantitative High-Throughput drug screen in 47 multiple myeloma cell lines against the NCATS MIPE library collection: KMS20_JCRB cell viability assay (AID 1918973); conditions: CellTiter-Glo ATP, 48 h; series mostly up to 45.8 µM; viability (% of DMSO): at the top concentration; also: nearly all actives have a fitted effect of over 45% in size;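 as to viability (% of DMSO): 100% = DMSO only wells and 0% = media only wells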
Method in brief: (§1)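 Viability readout: CellTiter-Glo luminescence following 5 min room-temperature incubation with reagent. Prior exposure: 48 h, 37C, humidified 5% CO2, 500 cells per well.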
Potency is read from the fitted curve at half-maximal effect.

Row | Compound | viability (% of DMSO) [%] | Potency
1 | O=C1c2c(O)cccc2[C@@H]([C@@H]2O[C@H](CO)[C@@H](O)[C@H](O)[C@H]2O)c2cc(CO)cc(O)c21 | 114 | –
2 | CC(C)n1cnc2c(NCCc3ccc(O)cc3)nc(-c3csc4ccccc34)nc21 | – | 7.43 µM (active)
3 | CC(=O)O[C@H]1C[C@@H]2CC[C@H]3[C@H]4C[C@H]([N+]5(C)CCCCC5)[C@@H](OC(C)=O)[C@@]4(C)CC[C@@H]3[C@@]2(C)C[C@H]1[N+]1(C)CCCCC1 | 160 | –
4 | COc1cc(CCc2cc(NC(=O)c3ccc(N4C[C@@H](C)N[C@@H](C)C4)cc3)n[nH]2)cc(OC)c1 | – | 4.69 µM (active)
5 | CC(O)(C#Cc1ccc2c(c1)N(c1nc(N)ncc1Cl)CC2)c1nccs1 (stereo unspecified) | – | 2.64 µM (active)
6 | c1coc(CNc2ncnc3nc[nH]c23)c1 | 69.5 | –
7 | CC(=O)N1CCN(c2ccc(OCc3nn(C)c(C)c3-c3cccc4c(CCCOc5cccc6ccccc56)c(C(=O)O)n(Cc5cccnc5)c34)cc2)CC1 | – | 0.0526 µM (active)
8 | C[C@H](CCC(=O)O)[C@H]1CC[C@H]2[C@@H]3[C@H](O)C[C@@H]4C[C@H](O)CC[C@]4(C)[C@@H]3CC[C@]12C | 93.9 | –
9 | CN(C)CC(=O)N1CCC(c2ccc(NC(=O)c3ncc(C#N)[nH]3)c(C3=CCCCC3)c2)CC1 | – | 13.2 µM (active)
10 | CNC(=O)c1cccc(-c2ccc3c(N4CCOC[C@H]4C)nc(N4CCOC[C@H]4C)nc3n2)c1 | – | 0.0935 µM (active)
11 | CON=C(C(=O)N[C@@H]1C(=O)N2C(C(=O)O)=C(CSC(=O)c3ccco3)CS[C@H]12)c1csc(N)n1 | 106 | –
12 | CC[C@H]1OC(=O)[C@H](C)[C@@H](O[C@H]2C[C@@](C)(OC)[C@@H](O)[C@H](C)O2)[C@H](C)[C@@H](O[C@@H]2O[C@H](C)C[C@H](N(C)C)[C@@H]2O)[C@](C)(OC)C[C@@H](C)C(=O)[C@H](C)[C@@H](O)[C@]1(C)O | 95.2 | –
13 | COc1cc(C[C@@H](CO)[C@H](CO)Cc2ccc(O)c(OC)c2)ccc1O | – | 0.526 µM (active)
14 | COC(=O)[C@@H]1CC2=CC(=O)CC[C@]2(C)[C@@]23O[C@@H]2C[C@@]2(C)[C@H](CC[C@@]24CCC(=O)O4)[C@@H]13 | 114 | –
15 | C[C@@H](NCc1cc2ccccc2[nH]1)c1cccc2ccccc12 | 103 | –
16 | C[C@H]1COc2c(N3CCN(C)CC3)c(F)cc3c(=O)c(C(=O)O)cn1c23 | 144 | –

assay: Quantitative High-Throughput drug screen in 47 multiple myeloma cell lines against the NCATS MIPE library collection: KMS21BM_JCRB cell viability assay (AID 1918974); conditions: ATP luminescence, 48 h; viability: at 45.8 µM (top of the series)
Method in brief: as §1

Row | Compound | Potency | viability [%]
17 | C#Cc1cccc(Nc2ncnc3cc(OCCOC)c(OCCO)cc23)c1 | 0.132 µM (active) | –
18 | C[N+](C)([O-])CCNc1ccc(NCC[N+](C)(C)[O-])c2c1C(=O)c1c(O)ccc(O)c1C2=O | – | 236
19 | COc1cc(C(C)C)c(Oc2cnc(NC(CO)CO)nc2N)cc1I | 0.662 µM (active) | –
20 | CC(O)(C#Cc1ccc2c(c1)N(c1nc(N)ncc1Cl)CC2)c1nccs1 (stereo unspecified) | 0.332 µM (active) | –
21 | c1coc(CNc2ncnc3nc[nH]c23)c1 | – | 181
22 | CNC(=O)c1cccc(-c2ccc3c(N4CCOC[C@H]4C)nc(N4CCOC[C@H]4C)nc3n2)c1 | 0.166 µM (active) | –
23 | COc1cc(C[C@@H](CO)[C@H](CO)Cc2ccc(O)c(OC)c2)ccc1O | 2.35 µM (active) | –
24 | CC(=O)O[C@H]1C[C@@H]2CC[C@H]3[C@H]4C[C@H]([N+]5(C)CCCCC5)[C@@H](OC(C)=O)[C@@]4(C)CC[C@@H]3[C@@]2(C)C[C@H]1N1CCCCC1 | – | 206

assay: Quantitative High-Throughput drug screen in 47 multiple myeloma cell lines against the NCATS MIPE library collection: KMS26_JCRB cell viability assay (AID 1918975); conditions: KMS26 myeloma cells viability, CellTiter-Glo ATP, 48 h; series mostly up to 45.8 µM; viability (% of DMSO): at the top concentration; also: nearly all actives have a fitted effect of over 45% in size;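 as to viability (% of DMSO): 100% = DMSO-treated wells and 0% = wells with media only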
Method in brief: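 qHTS of the MIPE 4.0 collection: 500 myeloma cells/well, 48 h drug exposure at 37C in 5% CO2, then CellTiter-Glo for 5 min at room temperature before luminescence reading.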

Row | Compound | Potency | viability (% of DMSO)
25 | CC(C)[C@H](CO)Nc1nc(Nc2cccc(Cl)c2)c2ncn(C(C)C)c2n1 | 23.5 µM (active) | –
26 | N#Cc1cc(NC(=O)Nc2nnc(-c3ccncc3)s2)ccc1-c1cn[nH]c1 | – | 131%
27 | COc1cc(OC)c(NC(=O)Nc2cc(C)on2)cc1Cl | – | 142%
28 | COC(=O)[C@@H]1[C@H]2C[C@@H]3c4[nH]c5ccccc5c4CCN3C[C@@H]2CC[C@@H]1O | – | 130%
29 | COc1cc2c(cc1O)CCC1C2CC[C@@]2(C)C1CC[C@@H]2O (stereo partly specified) | 3.72 µM (active) | –
30 | O=C1c2c(O)cccc2[C@@H]([C@@H]2O[C@H](CO)[C@@H](O)[C@H](O)[C@H]2O)c2cc(CO)cc(O)c21 | – | 120%
31 | C[C@@H]1C(=O)O[C@H]2CC34[C@H]5C[C@@H](C(C)(C)C)C36[C@H](OC(=O)[C@@H]6O)O[C@@]4(C(=O)O5)[C@]21O (stereo partly specified) | – | 141%
32 | CC(C)n1cnc2c(NCCc3ccc(O)cc3)nc(-c3csc4ccccc34)nc21 | 11.8 µM (active) | –
33 | CCCNC(=O)[C@H]1O[C@H]1C(=O)N[C@H](C(=O)N1CCC[C@@H]1C(=O)OC)C(C)CC (stereo partly specified) | 11.8 µM (active) | –
34 | COc1cc(C(C)C)c(Oc2cnc(NC(CO)CO)nc2N)cc1I | 2.64 µM (active) | –
35 | O=S(=O)(O)CCSSCCS(=O)(=O)O | – | 139%
36 | COc1cc(CCc2cc(NC(=O)c3ccc(N4C[C@@H](C)N[C@@H](C)C4)cc3)n[nH]2)cc(OC)c1 | 20.9 µM (active) | –
37 | c1coc(CNc2ncnc3nc[nH]c23)c1 | – | 120%
38 | O=C(CN1C(=O)C2(CCCC2)NC[C@H]1c1cc(F)cc(F)c1)Nc1ccc2c(c1)C[C@@]1(C2)C(=O)Nc2ncccc21 | – | 108%
39 | CC(=O)N1CCN(c2ccc(OCc3nn(C)c(C)c3-c3cccc4c(CCCOc5cccc6ccccc56)c(C(=O)O)n(Cc5cccnc5)c34)cc2)CC1 | 3.72 µM (active) | –
40 | NC1=N[C@H]2[C@H](CS[C@H]2CCCCC(=O)O)N1 | – | 148% [at 23.2 µM]
41 | CC(=O)N[C@H]1[C@@H]([C@H](O)[C@H](O)CO)OC(C(=O)O)=C[C@@H]1N=C(N)N | – | 136%
42 | C[C@H](CCC(=O)O)[C@H]1CC[C@H]2[C@@H]3[C@H](O)C[C@@H]4C[C@H](O)CC[C@]4(C)[C@@H]3CC[C@]12C | – | 132%
43 | CNC(=O)c1cccc(-c2ccc3c(N4CCOC[C@H]4C)nc(N4CCOC[C@H]4C)nc3n2)c1 | 1.18 µM (active) | –
44 | CON=C(C(=O)N[C@@H]1C(=O)N2C(C(=O)O)=C(CSC(=O)c3ccco3)CS[C@H]12)c1csc(N)n1 | – | 121%
45 | CC[C@H]1OC(=O)[C@H](C)[C@@H](O[C@H]2C[C@@](C)(OC)[C@@H](O)[C@H](C)O2)[C@H](C)[C@@H](O[C@@H]2O[C@H](C)C[C@H](N(C)C)[C@@H]2O)[C@](C)(OC)C[C@@H](C)C(=O)[C@H](C)[C@@H](O)[C@]1(C)O | – | 97.7%
46 | COc1cc(C[C@@H](CO)[C@H](CO)Cc2ccc(O)c(OC)c2)ccc1O | 1.32 µM (active) | –
47 | CC1=C(C(=O)Nc2cc3cn[nH]c3cc2F)C(c2ccc(Cl)cc2F)N=C(c2ccnc(Cl)c2)N1 (stereo unspecified) | – | 128%
48 | C=C1C(=CC=C2CCC[C@]3(C)[C@@H]([C@H](C)CCCC(C)(C)O)CC[C@@H]23)C[C@@H](O)C[C@@H]1O | 18.7 µM (active) | –
49 | COC1=C(OC)C(=O)C(CC=C(C)CCC=C(C)CCC=C(C)CCC=C(C)CCC=C(C)CCC=C(C)CCC=C(C)CCC=C(C)CCC=C(C)CCC=C(C)C)=C(C)C1=O | – | 118%
50 | C[C@H]1COc2c(N3CCN(C)CC3)c(F)cc3c(=O)c(C(=O)O)cn1c23 | – | 178%
51 | CC(=O)O[C@H]1C[C@@H]2CC[C@H]3[C@H]4C[C@H]([N+]5(C)CCCCC5)[C@@H](OC(C)=O)[C@@]4(C)CC[C@@H]3[C@@]2(C)C[C@H]1N1CCCCC1 | – | 125%
